Test results reported in PubChem BioAssay (NCATS).
Inconclusive results are not listed. The source made the active and inactive calls. Calls come from the whole dose curve; as a rule, active = well fitted inhibition curve with a large enough effect; inconclusive = small, poorly fitted or top-dose-only effect; inactive = flat fitted curve, though single readings scatter.

The compounds below were run against Calcium and integrin-binding protein 1 (Homo sapiens) (UniProt Q99828) (assay: Primary qHTS for Identification of Calcium Integrin Binding Protein 1 (CIB1) Competitor (AID 1508620;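 note: GST tagged CIB1 binding a fluorescein labelled alphaIIb integrin peptide tracer; top concentration of the series differs between compounds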)). Conditions: CIB1-GST / FITC-alphaIIb peptide fluorescence polarization; series mostly up to 114 µM; activity change, negative = inhibition: at the top concentration.
Sequence of Calcium and integrin-binding protein 1 (Homo sapiens) (Q99828 whole entry, looked up): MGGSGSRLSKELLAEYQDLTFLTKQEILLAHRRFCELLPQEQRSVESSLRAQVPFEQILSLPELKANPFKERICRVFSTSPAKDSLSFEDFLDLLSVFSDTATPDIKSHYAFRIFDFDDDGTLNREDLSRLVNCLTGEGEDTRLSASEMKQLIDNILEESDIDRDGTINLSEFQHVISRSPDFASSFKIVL
Summary of the method: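 CIB1-GST (1 uM final) and compound incubated 15 min at room temperature before adding FITC-alphaIIb peptide tracer (100 nM final). Competition for binding read by fluorescence polarization (ex 480, em 540) after another 15 min at room temperature.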
% is set by controls: 0 for no effect and ±100 for the full control effect.

Compound	activity change, negative = inhibition
O=C(N[C@H]1CCCc2c1cnn2-c1ccc(F)cc1F)c1ccccn1	-0.229% (inactive)
Oc1cc(NCc2ccc(Cl)cc2)cc2cccnc12	0.389% (inactive)
Fc1cc(Nc2nc(-c3ccncc3)nc3ccccc23)ccc1-c1cccnc1	13.2% (inactive)
N=c1c2c(ccn1CCCc1ccccc1)Oc1ccc3ccccc3c1C2c1ccccc1 (stereo not given)	7.15% (inactive)
O=S(=O)(c1ccc2c(c1)OCCO2)N1CCCN(S(=O)(=O)c2c(F)cccc2F)CC1	6.16% (inactive)
CC1=C(C(=O)Nc2ccccc2C)C(c2ccccc2Br)N=C(Nc2nc3ccccc3o2)N1 (stereo not given)	-0.382% (inactive)
COc1cc(F)cc(F)c1[S+](=O)([O-])N1CCN([S+](=O)([O-])c2ccc3c(c2)OCCO3)CC1	1.46% (inactive)
CCCCNC(=O)c1ccc2c(c1)ncn2-c1cccc(C)c1	2.37% (inactive)
COc1cccc(CNc2ccc(S(=O)(=O)Nc3cc(C)on3)cc2)c1O	-4.73% (inactive)
CNc1cc2c(cc1S(=O)(=O)Nc1ccc(C)c(C)c1)CCC(=O)N2	-1.6% (inactive)
N#Cc1ccccc1OC1=NS(=O)(=O)c2ccccc21	3.75% (inactive)
Cc1cccc(CNc2ncnc3ccc(-c4ccc5c(ccn5C)c4)cc23)c1	6.86% (inactive)
COc1ccccc1NC(=O)C1=C(C)NC(Nc2nc3ccccc3o2)=NC1c1ccccc1Br (stereo not given)	5.63% (inactive)
N#Cc1nc(Nc2cccc(Br)c2)nc(NC2CCCC2)n1	5.09% (inactive)
Cc1cc(C)nc(NC(=S)N2CCN(c3ccc(Cl)cc3S(C)(=O)=O)CC2)c1	-2.12% (inactive)
COc1ccc(C(=O)Nc2ccc(-c3nc4ccccc4[nH]3)cc2)cc1Br	2.69% (inactive)
O=C(c1ccc2c(c1)ncn2-c1ccccc1)N1CCCCC1	2.05% (inactive)
Cc1cc(NCc2ccc(-c3cccnc3)cc2)nc(-c2ccccc2C(C)C)n1	4.93% (inactive)
COc1ccc(Nc2nc(C#N)nc(NC3CCCC3)n2)cc1	4.3% (inactive)
O=S(=O)(c1cccc(-c2n[nH]c(=S)n2-c2ccccc2)c1)N1CCCC1	3.01% (inactive)

Compound	activity change, negative = inhibition
CCOC(=O)C1CCN(C(=O)C(C)(C)NC(=O)Nc2cccc(OC)c2)CC1	-6.79% (inactive)
O=S(=O)(c1ccc(C(F)(F)F)cc1)N1CCN(S(=O)(=O)c2ccc3c(c2)OCCO3)CC1	5.1% (inactive)
O=S1(=O)N=C(Oc2ccc(Br)cc2)c2ccccc21	-2.85% (inactive)
CC1=C(C(=O)Nc2nc3ccccc3s2)C2(CCCC2)N=C(Nc2nc3ccccc3o2)N1	-0.823% (inactive)
c1csc(CNc2ncnc3ccc(-c4ccc5c(c4)OCCO5)cc23)c1	-1.59% (inactive)
Cc1ccc(OCCn2c(CCNC(=O)c3ccc(C(F)(F)F)cc3)nc3ccccc32)cc1	-1.97% (inactive)
FC(F)(F)c1cccc(-c2nc(NCc3ccc(-c4ccnc(C(F)(F)F)c4)cc3)c3ccccc3n2)c1	2.02% (inactive)
COc1ccc(CSc2nc3ncc(Br)cc3[nH]2)cc1F	1.74% (inactive)
Cc1cc(-c2nnc3n2CCCCC3)c(C)n1-c1cccc2ccccc12	-1.81% (inactive)
CCN(Cc1sccc1C)c1ncnc2ccc(-c3ccc4c(c3)OCO4)cc12	14.2% (inactive)
CCOc1ccc(CCNC(=O)c2cc3ccccc3n2Cc2ccc(Cl)c(F)c2)cc1OCC	-0.838% (inactive)
c1nc(NCc2ccc3c(c2)OCO3)c2cc(-c3ccc4c(c3)OCCO4)ccc2n1	-4.21% (inactive)
O=[S+]([O-])(c1ccc2c(c1)OCCO2)N1CCN([S+](=O)([O-])c2ccc(F)cc2Cl)CC1	0.718% (inactive)
Cc1nnc(-c2ccccc2C(C)C)nc1NCc1ccc(-c2cccnc2)cc1	-4.41% (inactive)
FC(F)(F)c1cccc(N2CCN(C(=S)Nc3ncnc4ccccc34)CC2)c1	12.6% (inactive)
COc1ccc(NS(=O)(=O)c2ccccc2)cc1NS(=O)(=O)c1ccccc1	-1.24% (inactive)
O=C(Nc1ccc(Br)c(Br)c1)Nc1nnc(-c2cccnc2)s1	4.55% (inactive)
FC(F)(F)c1cccc(N2CCN(C(=S)Nc3ccncc3)CC2)c1	2.08% (inactive)
COc1cc(O)c(C(CC(=O)N2CCCC(C)C2)c2ccc(OC)c(OC)c2)c(OC)c1 (stereo not given)	3% [at 228 µM] (inactive)
CC(C)(C)c1ccc(C(=O)Nc2ccc(-c3nc4ccccc4[nH]3)cc2)cc1	1.05% (inactive)
